TEAD-YAP inh: TEAD-YAP interaction inhibition. HEK-TIYL cells, TEAD-Gal4/YAP UAS-luciferase luminescence. inhibition, % at 9.12 µM. 640,000 tested, 1.4% active. AID 1259422; in the data active = inhibition above about 32%;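 note: 0% = median of test compound wells and 100% = reference inhibitor wells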
GPR151 activ: human GPR151 activation; Q8TDV0; activation, % at 11.2 µM; AID 1508602; 650,000 tested, 1% active; PathHunter beta-arrestin GPR151 cells, luminescence; in the data active = activation above about 4.9%;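 note: 0% = median of compound wells and 100% = cells with positive control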
MITF primary: blocks human microphthalmia-associated transcription factor. AlphaScreen MITF homodimerization, bead proximity signal. inhibition, % at 2.6 µM. 650,000 tested, 0.91% active; in the data active = inhibition above about 50%;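 note: 0% = vehicle wells with protein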
FBW7 activator: activators of human E3 ligase FBW7; Q969H0; AlphaScreen FBW7–phospho-cyclin E peptide binding, activator screen; normalized activity (activation), % at 26.1 µM; 650,000 tested, 0.13% active; AID 1259310; in the data active = normalized activity above about 1.9%;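 note: purified mutant Fbw7 with reduced substrate affinity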
GPR151 confirm: confirmation of human GPR151 activators | shares compounds with GPR151 activ | GPR151 PathHunter beta-arrestin cells, luminescence, 90 min; % of EA-reagent control over plate median | activation, % at 11.2 µM | 6,700 tested, under 10 active;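 active = mean percent activation across replicates above the confirmation screen cutoff of 4.91%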
GPR119 ag: GPR119 activation, counter-screen for GPR151 activators; shares compounds with GPR151 activ; GPR119 PathHunter beta-arrestin cells, luminescence, 90 min; 0 = compound-well median, 100 = enzyme-acceptor control; activation, % at 11.2 µM; 6,700 tested, 0.3% active; AID 1508611;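 active = mean percent activation in the counterscreen above 29.09%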;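 note: counterscreen on off-target GPR119 to flag nonselective hits from the GPR151 activator screen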
Target sequence (Q8TDV5 whole entry, looked up): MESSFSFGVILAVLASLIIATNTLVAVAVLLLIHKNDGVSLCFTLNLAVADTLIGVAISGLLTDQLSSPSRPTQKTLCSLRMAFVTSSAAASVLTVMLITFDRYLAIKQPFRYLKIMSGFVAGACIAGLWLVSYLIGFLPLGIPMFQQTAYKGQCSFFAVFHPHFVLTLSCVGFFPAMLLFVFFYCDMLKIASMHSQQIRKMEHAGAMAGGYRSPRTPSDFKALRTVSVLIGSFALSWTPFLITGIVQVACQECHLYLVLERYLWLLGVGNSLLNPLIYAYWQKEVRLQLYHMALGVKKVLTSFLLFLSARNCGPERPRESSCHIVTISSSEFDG
* = called active by the depositor; . = no result shown; ! = a repeat was not active. Only some compounds are listed: those with a hit (about 3.5% of all), similar ones and a draw of the others.

SMILES | TEAD-YAP inh | GPR151 activ | MITF primary | FBW7 activator | GPR151 confirm | GPR119 ag
CCOCCCNC(=S)N1CCN(c2nc(-c3ccc(F)cc3)cs2)CC1 | 32.8* | 5.8* | 7.4 | 0.1 | 1.3 | 20.5
O=C(O)CNc1c2ccccc2nc2ccccc12 | -5.3 | 1.5 | 15.5 | 0.2 | . | .
COC(=O)C1=C(C)NC2=C(C(=O)CC(c3cccs3)C2)C1c1cc(OC)c(O)c([N+](=O)[O-])c1 (centres undefined) | 13.2 | 0.4 | 3.0 | -0.3 | . | .
COc1ccc(S(=O)(=O)Nc2ccccc2C(=O)NC(C)C)cc1OC | -0.5 | 18.4* | -1.6 | -0.1 | 0.5 | 6.1
c1ccc(Oc2cccc(OCCCN3CCNCC3)c2)cc1 | -13.2 | 2.0 | 31.0 | -0.5 | . | .
O=C(O)[C@H]1/C(=C/CO)O[C@@H]2CC(=O)N21 | -7.0 | 4.9*! | -1.2 | 0.0 | 0.4 | 2.9
CCOC(=O)CNC(=O)c1ccc(OC)c(Br)c1 | -5.8 | 5.6* | -10.8 | -0.2 | -0.2 | 2.0
Cc1ccc(C(=O)NC(=S)NNc2nc3ccccc3[nH]2)cc1 | -5.1 | 5.3* | 14.7 | 0.1 | 1.6 | 7.7
Brc1ccc(CN2CCC(N3CCCCC3)CC2)cc1 | -8.4 | -0.6 | 41.8 | -0.4 | . | .
CCN1/C(=C\c2c(O)c(=O)c2=O)Sc2ccccc21 | -5.1 | -1.0 | 11.3 | 0.0 | . | .
COC(=O)CN/N=C/c1ccc([N+](=O)[O-])cc1[N+](=O)[O-] | 2.0 | 7.6* | 7.5 | -0.2 | 0.7 | 11.7
Cc1cc(C)nc(SCC(=O)Nn2cnnc2)n1 | 2.0 | 7.1* | -19.2 | 0.2 | -0.2 | -12.7
CC1CC(C)CN(C(=O)CSc2nc3ccccc3n2CC(=O)NC(C)C)C1 (centres undefined) | -5.1 | -0.7 | 13.2 | 0.1 | . | .
COc1ccc(NC(=O)c2c(NC(C)=O)sc3c2CCC3)cc1Cl | 4.0 | 4.6 | 9.6 | 0.3 | . | .
CC(=O)N/N=C/c1ccc(-c2ccc([N+](=O)[O-])cc2Br)o1 | 8.0 | -1.5 | -25.1 | -0.2 | . | .
O=C1c2ccccc2C(=O)c2c(O)ccc(O)c21 | 0.7 | 17.9* | 5.2 | 0.0 | 0.1 | 2.3
Cc1nn(C)c(C)c1-c1nc(NCCCN2CCCC2=O)c2ncn(C3CCCCC3)c2n1 | -14.6 | 5.8* | -11.5 | 0.1 | -0.7 | -7.6
CCCC1=C(C(=O)OCC)C(c2cc(OC)c(OC)c(OC)c2)NC(=O)N1 (centres undefined) | 0.6 | -0.8 | -19.2 | -0.1 | . | .
O=c1[nH]c2ccccc2nc1C(F)(F)C(F)(F)C(F)(F)C(F)F | 14.5 | 5.5* | -6.7 | 0.0 | -0.4 | -3.5
Cc1cc(C)nc(Nc2n[nH]c(COc3ccccc3)n2)n1 | -14.1 | 5.7* | 5.7 | 0.1 | -1.0 | -2.3
O=C(N/N=C/c1ccc(O)c(O)c1)c1cc(O)cc(O)c1 | 16.5 | -1.3 | 19.3 | 0.3 | . | .
Cc1oc(-c2ccccc2)nc1C(=O)O | 1.6 | 5.0* | -5.6 | 0.1 | 1.0 | -2.5
CC(=O)Nc1nnc(SCc2cc(=O)c(OC(=O)c3ccccc3[N+](=O)[O-])co2)s1 | 6.4 | 6.4* | 12.4 | -0.1 | 0.3 | 0.5
CCn1nc(CCC(=O)O)c2ccccc2c1=O | 1.6 | -0.7 | -9.4 | 0.0 | . | .
CCc1nc(NCCCCCO)c2nnn(Cc3ccccc3)c2n1 | 0.1 | 0.4 | 7.5 | -0.1 | . | .
SMILES | TEAD-YAP inh | GPR151 activ | MITF primary | FBW7 activator | GPR151 confirm | GPR119 ag
CCOP(=O)(OCC)c1nc(-c2cccc3ccccc23)oc1NCc1ccco1 | -8.0 | 5.3* | -1.6 | 0.2 | 0.2 | -13.4
CCOc1ccc(/C=C2\N=C(c3cc(Br)ccc3OC)OC2=O)cc1 | 0.1 | 4.9 | 7.1 | -0.1 | . | .
CC(=O)Oc1cccc2ccc(/C=C/c3cc4c(cc3Cl)OCO4)nc12 | -23.1 | 0.0 | 14.6 | 0.1 | . | .
Cc1cccc(-n2ccnc2SCC(=O)Nc2ccc(F)cc2F)c1C | -5.4 | 9.3* | -4.1 | -0.3 | 0.5 | -4.2
CC(NC(=O)C(NS(=O)(=O)c1cccc2cccnc12)c1ccccc1)c1ccccc1 (centres undefined) | 9.2 | -0.3 | 4.0 | 0.0 | . | .
Cc1cnc(Nc2cnccn2)nc1NCc1nc2ccccc2[nH]1 | -4.1 | 0.5 | 3.0 | -0.1 | . | .
Cc1ccc(N=Cc2nc(-c3ccc(Cl)cc3)oc2O)c(C)c1 | 3.2 | -0.8 | -2.2 | 0.2 | . | .

Screening results deposited in PubChem BioAssay by The Scripps Research Institute Molecular Screening Center.
